According to PubChem BioAssay AID1347141 (National Center for Advancing Translational Sciences (NCATS), 2019):
The other results are listed elsewhere or left out. Inconclusive results are not listed. Calls of active or inactive are those of the source. The call rests on the fitted dose curve; in most records, active means well fitted inhibition curve with a large enough effect; inconclusive means small, poorly fitted or top-dose-only effect; inactive means flat fitted curve, though single readings scatter.

assay: qHTS of pediatric cancer cell lines to identify multiple opportunities for drug repurposing: Orthogonal 3D viability screen for RD cells; conditions: RD rhabdomyosarcoma 3D spheroid viability, PI/Hoechst imaging, 72 h; series mostly up to 30.7 µM
Excerpt: Drug repurposing or repositioning has been offered as a strategy for drug development in oncology programs. This approach has special potential for childhood cancers and other rare or orphan diseases, where the expected return on new drug development has been a disincentive to pharmaceuticals. […] In this project we exploit the poly-pharmacology of drugs to discover new indications via phenotypic screening of a panel of 19 well-characterized cell lines derived from solid tumors seen in children and adolescents. The goal is to identify approved drugs with previously unrecognized anticancer properties that has the potential to reveal new mechanisms and biological processes involved in carcinogenesis or drug resistance. We employed a titration-based paradigm (quantitative high-throughput screening or qHTS), where all compounds were tested at multiple concentrations for their effect on cell viability. Concentration-response curves (CRCs) were derived directly from the primary screen, and both potency and efficacy values were used to identify compounds with robust bioactivity profiles. […] These two assays will be used to validate active compounds and assess the correlation of compound's potency in 2D vs 3D cultures on selected cell lines. Assay Submitter: Nathalia J. Martinez, National Center for Advancing Translational Sciences, National Institutes of Health, Rockville, MD, USA; email: natalia.martinez@nih.gov Shen, M et al. Quantitative high-throughput phenotypic screening of pediatric cancer cell lines identifies multiple opportunities for drug repurposing. Oncotarget 2017 Dec 19;9(4):4758-4772. PMID 29435139.
The cells were obtained from University of North Carolina (UNC), Pediatric Preclinical Testing Program (PPT), and Coriell Institute (CI). qHTS viability in 3D culture: Cells were assayed in phenol red-free growth media at a density of 1,000 cells/well, with the exception of Daoy, and SH-N-SH which were assayed at 1,500 cells/ well. Thirty muL of cells were dispensed into 384-well, ULA, round bottom plates (Corning) using a Multidrop dispenser. Plates were spun down at 1,000 rpm for 1 min and incubated at 37 degrees C, 5% CO2, under a humidified atmosphere for either 24 (Daoy) or 48 hours (all other cell lines) to allow spheroid formation. Ninety-two nanoliter of compounds and controls (neutral control DMSO or positive control bortezomib at final concentrations of 0.5 µM) were subsequently transferred via GNF Pintool. Plates were sealed using a breathable seal (Diversified Biotech, Dedham, MA) and incubated for 72 hours at 37 degrees C. Spheroid viability was first determined by high-content imaging using Hoechst 33342 and Propidium Iodide (PI, ThermoFisher Scientific), followed by addition of CellTiter-Glo 3D (Promega). Specifically, 3 µL/well of PBS containing a 1:500 dilution of both dyes was dispensed using Multidrop. Dyes were incubated for 1 hour before imaging using the Celigo Image Cytometer. Then, 20 µl of CellTiter-Glo 3D were added per well. Plates were incubated for 30 min at RT on a VWR microplate shaker (300 rpm) and analyzed for luminescence intensity using a ViewLux High-throughput CCD imager equipped with clear filters. Image analysis was done using the Celigo Tumorsphere 1+2+3 application software as previously described. […] The data were exported to Excel, and the average fluorescent intensities were used to calculate the ratio of PI over Hoechst, which was used to quantify viability. […]

Compound | Potency
CC[C@H]1CN2CCc3cc(OC)c(OC)cc3[C@@H]2C[C@@H]1C[C@H]1NCCc2cc(OC)c(OC)cc21 | 2040 nM (active)
CC(NCc1ccc2c(c1)nc(NC(=O)c1ccc(-c3cn[nH]c3)s1)n2CC(C)(C)O)C(C)(C)C (stereo not given) | 810 nM (active)
C=C1C(=CC=C2CCC[C@]3(C)[C@@H]([C@H](C)C=C[C@H](C)C(C)C)CC[C@@H]23)C[C@@H](O)C[C@@H]1O | inactive
CC[C@]1(O)C[C@@H]2CN(CCc3c([nH]c4ccccc34)[C@@](C(=O)OC)(c3cc4c(cc3OC)N(C)[C@H]3[C@@](O)(C(=O)OC)[C@H](OC(C)=O)[C@]5(CC)C=CCN6CC[C@]43[C@@H]65)C2)C1 | 45.6 nM (active)
CC1(C)O[C@@H]2C[C@@H]3[C@H]4C[C@@H](F)C5=CC(=O)C=C[C@]5(C)[C@@]4(F)[C@@H](O)C[C@]3(C)[C@]2(C(=O)CO)O1 | 10200 nM (active)
